Source: PubChem (National Center for Advancing Translational Sciences (NCATS))
The list is not random: actives were taken first. Their share in the collection is about 19%.
TDP1 cell noCPT: qHTS for Inhibitors of human tyrosyl-DNA phosphodiesterase 1 (TDP1): qHTS in cells in absence of CPT; DT40 Tdp1-/- hTDP1 cells, no CPT, ATP luminescence, 48 h; Potency, µM (series often up to 46.2 µM), inactives show at the highest dose activity change, negative = growth inhibition, most hits filed as inhibitors; 420,000 compounds, 15% hits; note: potency is the fitted concentration of half-maximal effect; nearly all actives have a fitted effect of over 55% in size
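No-CPT arm: Tdp1-/-;hTDP1 DT40 cells (400/well) plus compounds, incubated ≥48 hr at 37 °C. Readout CellTiter-Glo luminescence.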
HT1080 IDH1KD tx: toxicity to HT-1080 IDH1 knockdown cells (counter line); 360,000 compounds, 2% hits; Potency, µM (top dose mostly 46.1 µM), for inactives: top-dose activity, negative = toxicity, most hits filed as cytotoxic; HT-1080 IDH1 knockdown viability, ATP luminescence, 48 h;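 note: potency is the fitted concentration of half-maximal effect; 0% = DMSO wells and -100% = cell-free medium wells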
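Knockdown cells (IDH1KD HT-1080) received compounds 2 h after plating at 750 cells/well and were kept 48 h at 37 °C in 5% FBS RPMI. A CellTiter-Glo luminescence read gave % activity for curve fitting.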
IL1B secr inh: inhibitors of inflammasome signaling (IL-1 beta secretion); THP-1 LPS/ATP IL-1B secretion, AlphaLISA, 16 h; hits give low values; activity change, % at 57.5 µM; 360,000 compounds, 4.7% hits; in the data active = activity change below about -50%; inconclusive = mostly about -30% to -49%
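Secreted IL-1B measured by AlphaLISA bead assay after 16 h compound exposure of THP-1 cells; compounds (final up to 57.5 uM) added 1 h before LPS (250 ng/mL) and ATP (1.25 mM) stimulation; lower signal means less secretion.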
DT40 TDP1 CPT: growth inhibition of DT40 Tdp1-/-;hTDP1 cells with camptothecin (screen for TDP1 inhibitors). chicken DT40 Tdp1-/-;hTDP1 cells + 20 nM CPT, ATP luminescence, 48 h. Potency, µM (series often up to 46.2 µM), inactives show at the highest dose activity change, negative = growth inhibition, most hits filed as inhibitors. 420,000 compounds, 12% hits; note: potency is the fitted concentration of half-maximal effect; nearly all actives have a fitted effect of over 55% in size
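Cell growth measured by CellTiter-Glo luminescence after a minimum 48 h, 37 C compound exposure with 20 nM CPT in Tdp1-knockout DT40 cells stably expressing hTDP1, seeded 400/well; qHTS titration format.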
HT1080-NT tox: kills 2HG-producing HT-1080-NT fibrosarcoma cells. HT-1080-NT fibrosarcoma viability, CellTiter-Glo ATP luminescence, 48 h. Potency, µM (top dose mostly 46.1 µM), without a hit: at the highest dose activity, negative = less viability, hits mostly cytotoxic. 360,000 compounds, 1.6% hits;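 note: NT is the 2HG producing partner of a matched IDH1 knockdown line; potency is the fitted concentration of half-maximal effect; 0% = DMSO-treated cells and -100% = media-only wells without cells; nearly all actives have a fitted effect of over 55% in size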
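Viability by CellTiter-Glo luminescence after 48 h compound exposure at 37C of HT-1080-NT cells (750/well, RPMI, 5% FBS). % activity scaled between DMSO wells and medium-only wells, then curve-fitted and categorized by curve class.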
* marks the source's active call; other numbers are inactive results; ? = inconclusive; . = no result given; [ ] = another dose, or the depositor's remark. Unless noted, calls come from the whole dose curve; as a rule, active = well fitted curve in the direction sought with a large enough effect; inconclusive = small, poorly fitted or top-dose-only effect, or another doubt; inactive = no such curve, though single readings can be large; an effect the other way counts as inactive or inconclusive. Unless noted, % is set by controls: 0 for no effect and ±100 for the full control effect.

SMILES | TDP1 cell noCPT | HT1080 IDH1KD tx | IL1B secr inh | DT40 TDP1 CPT | HT1080-NT tox
N#Cc1cccc(NC(=O)C2CCN(c3ncccn3)CC2)c1 | 3% | . | . | -16% | .
CN(CC(=O)N1CCc2ccccc21)S(=O)(=O)c1ccc(Cl)cc1 | -12% | -1% | 4 | -7% | 0%
COc1ccc(CCC(=O)N2c3ccccc3N=C(c3ccc(C(F)(F)F)cc3)C2C(=O)NC2CCCC2)cc1 (stereo not drawn) | 18µM* | -23% | -5 | ? | -10%
COc1cc(NC(=O)C/C(C)=N/NC(=O)c2cccs2)c(OC)cc1Cl | -20% | -26% | 12 | 1% | ?
COc1ccc(-c2csc3ncnc(N4CCN(c5ccccc5Cl)CC4)c23)cc1 | ? | ? | -4 | ? | -2%
Cc1nnc(C)n1/N=C/c1ccc(-c2ccccc2)cc1 | -28% | 11% | -9 | -17% | 0%
COc1c(Br)cc([N+](=O)[O-])c(OC)c1C(=O)NC(=O)Nc1nc(C)cc(C)n1 | 0% | 0% | 7 | 4% | 2%
CSc1nc2ccccc2n1CC(=O)Nc1ccccc1 | 18µM* | -8% | 17 | 5.2µM* | -1%
O=C(NNC(=S)NC(=O)c1cccs1)c1ccc(O)cc1 | ? | -23% | -1 | 23µM* | ?
CN(C)c1ccc(/C=C2\c3ccccc3-c3ccc(N(C)C)cc32)cc1 | ? | . | . | -4% | .
CS(=O)(=O)c1ccc(C(=O)OCC(=O)NC23CC4CC(CC(C4)C2)C3)cc1[N+](=O)[O-] | ? | -22% | -107* | ? | ?
CCOc1ccccc1CNC(=O)CCC(=O)N1Cc2ccccc2Oc2ncccc21 | ? | 10% | 0 | 0% | -6%
CCCCNC(=O)CSc1nc(Cc2ccccc2)nc2ccccc12 | ? | -3% | -2 | ? | -24%
O=C(NC1(C(F)(F)F)N=C(c2ccccc2)N(C2CCCCC2)C1=O)c1ccc(F)cc1 (stereo not drawn) | ? | . | . | -25% | .
CC(=O)NC1=C(N(C)C2CCS(=O)(=O)C2)C(=O)c2ccccc2C1=O (stereo not drawn) | 9.2µM* | ? | ? | 8.2µM* | ?
COC(=O)Oc1ccc(/C=N/NC(=O)CSCc2ccc(Cl)cc2)cc1OC | 12µM* | -26% | 21 | 26µM* | -13%
CC(=O)N1c2ccccc2C(C)(c2ccccc2)CC1(C)C (stereo not drawn) | ? | ? | 16 | ? | -4%
Cc1noc(C)c1COC(=O)c1cccc(S(=O)(=O)N2CCCCCC2)c1 | 15µM* | 21µM* | 15 | 15µM* | -10%
CN(c1ccc(OCC(=O)OCC(=O)NCc2ccco2)cc1)S(=O)(=O)c1ccc2ccccc2c1 | 18% | 0% | 9 | 2% | -3%
COc1cc(/C=C/c2[nH]c(=O)[nH]c(=O)c2[N+](=O)[O-])cc([N+](=O)[O-])c1O | -3% | -1% | 17 | 2% | 8%
Cc1ccc(F)cc1NC(=O)C1CC(=O)N(Cc2ccccc2)C1 (stereo not drawn) | -8% | 5% | 8 | 3% | -1%
COC(=O)CCCn1cc(CN2CC(N3CCN(CCN(C)C)CC3)CS2(=O)=O)nn1 (stereo not drawn) | -23% | 15% | 51 | 2% | 22%
COc1ccc(-c2nc3ccccc3s2)cc1NC(=O)c1cc(OC)c(OC)c(OC)c1 | -25% | . | . | ? | .
O=C(N/N=C/c1ccc2c(c1)OCO2)c1cccc(NC(=O)c2ccccc2Cl)c1 | 8.2µM* | 8.2µM* | 70 | 8.2µM* | 12µM*
Cc1ccc(C(=O)N(CC(=O)Nc2sc(C)c(C)c2C(N)=O)C2CCCC2)cc1 | 18µM* | 0% | -15 | 21µM* | -1%
SMILES | TDP1 cell noCPT | HT1080 IDH1KD tx | IL1B secr inh | DT40 TDP1 CPT | HT1080-NT tox
CC(C)CC1(C(=O)NCc2cc(F)cc(C(F)(F)F)c2)C=CCN1C(=O)c1ccccc1 (stereo not drawn) | 29µM* | -3% | 45 | ? | -15%
Cc1ccc(NC(=O)CCCn2c3ccccc3c(=O)c3cc(C)ccc32)c(Br)c1 | 15µM* | . | . | ? | .
CSc1cccc(NC(=O)C2CCCN(S(=O)(=O)c3cccs3)C2)c1 (stereo not drawn) | 18µM* | -26% | -17 | ? | -5%
COc1ccc(C2=NN(CC(=O)NCCCN(C)c3ccccc3)C(=O)CC2)cc1 | 15µM* | . | . | ? | .
CCOC(=O)N1CCN(C(=O)c2ccc3c(c2)N=C(CC)c2cc(C)ccc2S3)CC1 | 10µM* | -14% | -4 | 16µM* | 10%
CSc1cccc(-c2nnc(NC(=O)c3cccc(N4C(=O)CCC4=O)c3)o2)c1 | -11% | -17% | -9 | 0% | -2%
COc1ccc(-c2csc(NC(=O)CS(=O)(=O)c3ccccc3)n2)cc1 | 23µM* | -4% | -23 | ? | -24%
COc1ccc(OC)c(NC(=O)N2c3ccccc3Sc3ccccc32)c1 | ? | . | . | 18µM* | .
CCC(=O)Nc1cccc(C(=O)/C=C/c2cccs2)c1 | 21µM* | -10% | -95* | ? | -7%
Cc1ccc(Cn2c(C(=O)O)c(CNCCc3ccco3)c3ccc(C)cc32)cc1 | -18% | . | . | -23% | .
CCOC(=O)C1=NNC(C(=O)OCC)C1c1ccccc1 (stereo not drawn) | 2% | 1% | 28 | ? | -6%
CNC(=S)N(Cc1cc2cc(OC)c(OC)cc2[nH]c1=O)C1CCCC1 | -25% | 8% | 4 | -22% | 6%
COc1ccc(-n2c(SCC(=O)N/N=C/c3ccccc3OCC(=O)O)nc3ccccc3c2=O)cc1 | 9% | 0% | -3 | -22% | 3%
CC(C)(C)c1nn(-c2ccccc2)c2[nH]c(=O)c(CNCc3ccco3)cc12 | 23µM* | ? | 29 | 21µM* | -27%
CC1(C)CC(=O)C2=C(C1)Nc1ccccc1NC2c1cc(Cl)ccc1O (stereo not drawn) | 23µM* | -19% | -18 | 18µM* | -24%
N#C/C(=C/c1ccccc1)C(=O)NCc1ccccc1 | ? | -12% | -77* | -31% | -6%
